Source: PubChem BioAssay
Jurkat NFkB inh = lowers PMA/ionomycin-induced NF-kB signal in Jurkat cells; PMA/ionomycin-induced NF-kB luciferase reporter, luminescence; AID 435003; 330,000 compounds, 0.53% hits; inhibition, % at 4 µM; in the data active = inhibition above about 50%
697 NFkB inh = inhibitors of the PMA/ionomycin-induced NF-kB reporter in 697 B cells. 697 B-cell NF-kB luciferase reporter, 16 h. inhibition, % at 4 µM. 330,000 compounds, 0.33% hits. AID 435022; in the data active = inhibition above about 35%
Gli-Sufu antag = Gli-Sufu pathway antagonism | Sufu-KO-LIGHT fibroblasts, Gli luciferase reporter luminescence | 340,000 compounds, 0.74% hits | inhibition, % at 5 µM;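 active = inhibition above about 55%, limit read from the data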;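 also: 0% = DMSO-treated cells and 100% = wells with medium but no cells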
COUP-TFII inh = NR2F2 (human) inhibition, primary screen; AID 686940; HEK293T NGFI-A luciferase reporter, luminescence; 370,000 compounds, 0.7% hits; inhibition, % at 8.6 µM;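 active = inhibition above a per-plate cutoff, mean inhibition of test wells between control levels plus 3 SD, cut at about 38% in these data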;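 also: cells cotransfected with COUP-TFII expression vector driving the NGFI-A reporter; 0% = median of COUP-TF2 test wells and 100% = reporter-only cells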
GalR3 antagonist = blocks the human galanin receptor 3; O60755; HEK293 GalR3-CNG cAMP membrane potential fluorescence; galR3 body fused to GalR1 C-terminus; inhibition, % at 3 µM; 360,000 compounds, 0.44% hits; AID 651719;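 active = inhibition above the screen-wide average plus 3 SD, cut at about 13% in these data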;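 also: forskolin and galanin both at EC90 stimulate the cells; cAMP rise reported by CNG channel membrane potential dye signal; 0% = forskolin plus galanin with DMSO and 100% = forskolin alone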
Target sequence (O60755 1-299 limits assumed): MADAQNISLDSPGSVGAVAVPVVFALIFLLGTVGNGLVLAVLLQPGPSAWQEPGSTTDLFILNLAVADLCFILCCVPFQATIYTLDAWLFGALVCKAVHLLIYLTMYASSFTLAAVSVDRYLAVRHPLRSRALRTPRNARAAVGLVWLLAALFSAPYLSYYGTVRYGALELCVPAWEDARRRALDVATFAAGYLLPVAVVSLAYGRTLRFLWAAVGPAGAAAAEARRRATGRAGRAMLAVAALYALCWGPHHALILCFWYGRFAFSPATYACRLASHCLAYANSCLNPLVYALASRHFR
VP16 Luc counter = inhibits VP16 reporter, flagging COUP-TFII antagonist hits; HEK293 Gal4-VP16 luciferase reporter, luminescence; inhibition, % at 8.5 µM; shares compounds with COUP-TFII inh; 2,500 compounds, 25% hits; in the data active = inhibition above about 13%
COUP-TFII conf = confirmation of human COUP-TFII (NR2F2) inhibitors; shares compounds with COUP-TFII inh; HEK293 NGFI-A luciferase reporter, luminescence; inhibition, % at 8.5 µM; 2,500 compounds, 45% hits;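 active = mean inhibition over three repeats above a set limit taken from the earlier primary screen, cut at about 38% in these data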;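 also: 100% = cells given the luciferase reporter alone without the COUP-TF2 vector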
The depositor's hits bear a star; x = no result given. An excerpt weighted towards active compounds, which were near 2% of everything screened.

SMILES | Jurkat NFkB inh | 697 NFkB inh | Gli-Sufu antag | COUP-TFII inh | GalR3 antagonist | VP16 Luc counter | COUP-TFII conf
COC(=O)C1=C(c2ccc(-c3ccccc3)c(F)c2)C[C@@H]2CC[C@H]1N2C(=O)NCCOc1ccc(OC)cc1 | 14 | -38 | 20 | 40* | -3 | 2 | 6
Cc1ccc(N2Cc3ccccc3-n3nncc3C2)cc1 | x | x | x | 0 | -6 | x | x
N#Cc1ccc(NC(=S)N2Cc3ccc(Br)cc3-n3nncc3C2)cc1 | x | x | x | 10 | -8 | x | x
CN(Cc1cccc(-c2cccnc2)c1)C(=O)Oc1ccc([N+](=O)[O-])cc1 | x | x | x | 51* | -7 | 9 | 31
CN1C(=O)[C@@]23C[C@]4(c5c[nH]c6ccccc56)c5ccccc5N(S(=O)(=O)c5ccccc5)[C@@H]4N2C(=O)[C@@H]1SS3 | x | x | x | 107* | x | 88* | 90*
CC(=O)OC1(C)CC(C)C(=O)C(C(O)CC2CC(=O)NC(=O)C2)C1 (stereo not given) | x | x | 89* | 91* | -5 | 15* | 84*
O=C(c1ccc(Cl)cc1)C1CCCN(Cc2cccc3ncccc23)C1 (stereo not given) | 28 | -61 | 25 | 41* | -4 | 12 | 45*
O=C1c2ccccc2-n2nnc(-c3ccccc3)c2C2c3cc(Br)ccc3CCN12 (stereo not given) | x | x | x | -7 | -1 | x | x
C[n+]1c(-c2ccccc2)sc2ccccc21 | -11 | -20 | 0 | 15 | -4 | x | x
Cc1ccc(OC(=O)N(C)C[C@H]2OCc3cnnn3CCCC(=O)N([C@@H](C)CO)C[C@H]2C)cc1 | x | x | x | 7 | -4 | x | x
FC(F)(F)c1cccc(NC2=NCCS2)c1 | x | x | x | 0 | -6 | x | x
Oc1ccc(-[n+]2c(-c3ccccc3)cc(-c3ccccc3)cc2-c2ccccc2)cc1 | 18 | -39 | 43 | 62* | -2 | 8 | 51*
CN(C)c1ccc(/C=C/c2cc[n+](C)c3ccccc23)cc1 | x | x | 87* | 84* | -5 | 23* | 82*
COc1ccc(CC2NCC(O)C2OC(C)=O)cc1 (stereo not given) | x | x | 86* | 88* | -3 | 22* | 82*
COc1ccc(-n2c(/C=C/c3ccc(O)cc3)nc3ccccc3c2=O)cc1 | 2 | 4 | -4 | 7 | -3 | x | x
CCCNS(=O)(=O)c1ccc(OCC(=O)N2CCN(Cc3ccc4c(c3)OCO4)CC2)c(C)c1 | -3 | -54 | 48 | 46* | 4 | 1 | 21
CC(C)NC1(c2ccccc2)CCCCC1 | x | x | x | 9 | -4 | x | x
